Bioassay records (PubChem)
PostGolgi ctrl = growth inhibition of yeast control strain, primary screen, counter-screen for post-Golgi transport modulator project; efflux-deficient yeast background strain, growth absorbance A615, 16 h; inhibition, % at 10 µM; actives 5% (n = 98,000); AID 738, 2007
Cav3 T inh = Cav3.2 calcium influx blockers – cell-based, Fluo-4 calcium fluorescence, FDSS, MLSMR library, primary screen. Voltage-dependent T-type calcium channel subunit alpha-1H (Homo sapiens), O95180. Cav3.2-expressing cells; active compounds read low. B-score at 10 µM. actives 4% (n = 100,000). AID 449739, 2010;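 active = single-dose well whose peak fluorescence ratio is a statistical outlier from its plate by either plate-standardised score or position-corrected B-score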
PostGolgi yeast = phenotypic screen on post-Golgi transport, primary screen; inhibition, % at 10 µM; AID 739, 2007; actives 0.9% (n = 98,000); post-Golgi transport phenotypic cell assay;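 also: yeast cells grown in 1536-well plates; yeast grown about 18 h at 30C before absorbance read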
sEH inh = soluble epoxide hydrolase inhibitors, primary screen, biochemical, human sEH; recombinant human sEH enzymatic activity assay; actives 0.34% (n = 91,000); inhibition, % at 2 µM; AID 707, 2007; Bifunctional epoxide hydrolase 2 (Homo sapiens), P34913; in the data active = inhibition above about 80%
Target sequence (P34913 whole entry, looked up): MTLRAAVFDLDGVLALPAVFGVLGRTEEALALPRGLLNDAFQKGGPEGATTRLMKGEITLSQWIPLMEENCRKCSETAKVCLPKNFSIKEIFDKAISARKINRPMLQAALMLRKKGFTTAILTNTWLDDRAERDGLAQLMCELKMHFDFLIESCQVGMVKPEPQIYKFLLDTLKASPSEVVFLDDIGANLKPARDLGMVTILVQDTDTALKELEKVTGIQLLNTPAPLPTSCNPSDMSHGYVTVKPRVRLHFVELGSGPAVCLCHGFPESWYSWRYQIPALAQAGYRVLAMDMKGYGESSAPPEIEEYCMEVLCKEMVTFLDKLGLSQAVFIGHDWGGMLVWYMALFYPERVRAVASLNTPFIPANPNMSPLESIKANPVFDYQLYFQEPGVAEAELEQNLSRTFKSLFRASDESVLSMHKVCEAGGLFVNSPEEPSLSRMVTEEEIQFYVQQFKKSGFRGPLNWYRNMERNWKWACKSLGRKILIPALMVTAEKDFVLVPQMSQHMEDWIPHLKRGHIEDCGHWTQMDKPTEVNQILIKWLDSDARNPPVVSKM
sEH act = soluble epoxide hydrolase activators, primary screen, biochemical, human sEH. purified human sEH enzymatic activity, activator screen. activation, % at 2 µM. actives 0.04% (n = 91,000). AID 717, 2007; in the data active = activation above about 37%
Large screens that a line does not name were inactive. Rows were chosen to be rich in hits. Some 7.8% of all compounds tested hit in one or more screens of this group. Rule as the data show it, unless noted: active = inhibition above about 30%; inactive = the rest.

COc1ccc(C(=O)c2c(C(F)(F)F)oc3c2C(=O)c2ccccc2C3=O)cc1	PostGolgi ctrl 46, PostGolgi yeast 84
Cc1ccc(C(=O)NCc2occc2C(=O)O)o1	PostGolgi yeast 34.1
COC(=O)Cc1cc(=O)[nH]c(Nc2nc3ccccc3o2)n1	Cav3 T inh 3.5
CCNc1nc(NC(C)C)nc(Oc2ccc(OCCOc3ccccc3)nn2)n1	none
Cc1nc(N2CCC(C)CC2)c2oc3ccccc3c2n1	PostGolgi ctrl 30
O=C(CN(c1ccc(Cl)c(Cl)c1)S(=O)(=O)c1ccccc1)N1CCc2ccccc2C1	Cav3 T inh -5.4
O=C(CSc1n[nH]c(-c2cccs2)n1)N1CCN(S(=O)(=O)c2ccccc2)CC1	none
Cn1c(C(=O)NCCN2CCc3ccccc3C2)cc2c(=O)n(C)c3ccccc3c21	PostGolgi ctrl 34.1 (no result: sEH inh, sEH act)
CCCCc1nc(NCCN2CCOCC2)c(C#N)c2c1COC(C)(C)C2	PostGolgi ctrl 101.8
CCCCn1c(SCC(=O)N2CCN(c3ccccc3)CC2)nc2ccsc2c1=O	PostGolgi ctrl 43 (no result: sEH inh, sEH act)
c1ccc(N2CCN(c3ncnc4c3oc3ccccc34)CC2)cc1	PostGolgi ctrl 35 (no result: Cav3 T inh)
O=C(Nc1ccccc1F)c1cc2nc(C(F)F)cc(C(F)F)n2n1	none (no result: PostGolgi ctrl, PostGolgi yeast)
COc1ccc(/C=C\C(=O)c2c(O)ccc3c(C)cc(=O)oc23)cc1OC	none
COCCN1Cc2cccc(C(=O)NC(C)c3cccs3)c2C1=O (stereo not given)	none
Cn1c(Cc2ccccc2)nnc1SCC(=O)c1cccs1	none
Cc1cc(C(=O)CN2C(=O)c3cccc(N)c3C2=O)c(C)n1Cc1cccs1	none
O=C(NCC1COc2ccccc2O1)C1CCCN(S(=O)(=O)c2cnc[nH]2)C1 (stereo not given)	none (no result: PostGolgi ctrl, PostGolgi yeast, sEH inh, sEH act)
CCOC(=O)C1CCCN(c2ncnc3c2oc2ccccc23)C1 (stereo not given)	PostGolgi ctrl 33
NC(=O)c1ccc(C(F)(F)F)n(Cc2cccc(Cl)c2)c1=O	PostGolgi ctrl 61
CCOC(=O)c1c(CSC(=N)N)n(-c2ccc(C)cc2)c2cc(Br)c(OC(C)=O)cc12	Cav3 T inh -5.6
CCC(C)Oc1nc(C)cc(C)c1S(=O)(=O)c1ccccc1C (stereo not given)	none
CCCCC1(C)OC(=O)C(=Cc2ccc(N(C)C)cc2)C(=O)O1 (stereo not given)	PostGolgi ctrl 30.9
Cc1nn2c(=O)nc3sc4c(c3c2[nH]c1=O)CCCC4	none (no result: PostGolgi ctrl, PostGolgi yeast)
CCCCN1C(=O)/C(=C2\SC(N3CCCCC3)=NC2=O)c2ccccc21	PostGolgi ctrl 40
CCCCCn1c(CN(C)Cc2ccccc2)nc2c1c(=O)n(C)c(=O)n2C	none
CCOc1ccc(-c2nnc(-c3ccccc3)o2)cc1	Cav3 T inh -2.87 (no result: PostGolgi ctrl, PostGolgi yeast)
Oc1ccc(Br)cc1-c1cc(-c2ccco2)[nH]n1	PostGolgi ctrl 79.3
COC(=O)CNC(=O)CNC(=O)c1nn(-c2ccc(OC)c(Cl)c2)c(=O)c2ccccc12	PostGolgi ctrl 35 (no result: Cav3 T inh)
Brc1ccc(-c2cn3c(n2)CCc2ccc4cccnc4c2-3)cc1	PostGolgi ctrl 59, PostGolgi yeast 52
Cn1c(=O)c2c(nc(CN3CCN(c4ccccc4)CC3)n2CCc2ccccc2)n(C)c1=O	Cav3 T inh -5.7 (no result: PostGolgi ctrl, PostGolgi yeast)
O=C(CCSc1nnc2scc(-c3ccccc3)n12)NCc1ccc2c(c1)OCO2	none
Cc1ccc2c(c1)cc(CN(Cc1ccco1)S(=O)(=O)c1ccccc1)c1nnnn12	PostGolgi ctrl 45
C=CCn1c(COc2ccccc2)nnc1SCC(=O)Nc1ccc2c(c1)OCCO2	none
Cc1ccc(-n2nc3c(c2NC(=O)c2cccs2)CSC3)cc1	Cav3 T inh -6.3
CCc1nc2sc3ccccc3c(=O)c2c(=O)n1Cc1ccco1	none (no result: sEH inh, sEH act)
S=c1[nH]nc(-c2cccnc2)n1/N=C/c1cccs1	none
COc1ccc(-c2cc(-c3ccc(F)cc3)nc(N3CCN(C)CC3)n2)cc1	PostGolgi ctrl 32
CC(C)C(c1nnnn1Cc1ccco1)N1CCN(c2cccc(Cl)c2)CC1 (stereo not given)	Cav3 T inh -3.8
S=C(Nc1ccc(Cl)cc1Cl)Nc1ccccc1Oc1ccccc1	none
CCOC(=O)c1c(CN2CCN(C)CC2)n(C)c2cc(Br)c(OC)cc12	none (no result: sEH inh, sEH act)
Cc1c(NC(=O)Nc2ccc(Cl)c(Cl)c2)c(=O)n(-c2ccccc2)n1C	none (no result: sEH inh, sEH act)
CCn1c(SC)nnc1-c1sc2cc(Cl)ccc2c1Cl	PostGolgi ctrl 70
